Test results reported in PubChem BioAssay (NCI).
Compounds without any hit were thinned out: in the full panel of roughly 83,000, 20% have a hit.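 48-hour exposure, single concentration, 96-well plates; percent growth endpoint where 0 means no net growth. Active: below 10.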 Active and inactive are the calls of the source.

Experiments:
Experiment in all cases: NCI-60 one-dose screen, 48 h (100 = growth as untreated, 0 = no growth, -100 = all killed)
NCI-H23 lung = conditions: 10 µM unless noted
NCI-H226 lung = conditions: 10 µM unless noted
NCI-H322M lung = conditions: 10 µM unless noted
HOP-62 NSCLC = conditions: 10 µM unless noted
NCI-H460 lung = conditions: 10 µM unless noted
HOP-92 NSCLC = conditions: 10 µM unless noted
NCI-H522 lung = conditions: 10 µM unless noted
A549/ATCC NSCLC = conditions: 10 µM unless noted
786-0 renal = conditions: 10 µM unless noted
COLO 205 colon = conditions: 10 µM unless noted
DU-145 prostate = conditions: 10 µM unless noted
MALME-3M melanoma = conditions: 10 µM unless noted
MDA-MB-231 breast = conditions: 10 µM unless noted
RXF 393 renal = conditions: 10 µM unless noted
SF-268 CNS = conditions: 10 µM unless noted
SF-295 CNS = conditions: 10 µM unless noted
SF-539 CNS = conditions: 10 µM unless noted
UACC-257 melanoma = conditions: 10 µM
M14 melanoma = conditions: 10 µM unless noted
K-562 leukemia = conditions: 10 µM unless noted

Measured: growth

C=C(C)C(=O)O[C@H]1C[C@@]2(C)OC(=CC2=O)/C(C)=C\[C@H]2OC(=O)C(=C)[C@H]12
inactive: NCI-H322M lung 79.9% | HOP-62 NSCLC 58.8% | NCI-H460 lung 13.3% | A549/ATCC NSCLC 58.5% | SF-295 CNS 42.1%
active: NCI-H23 lung -2.39% | NCI-H226 lung -1.67% | HOP-92 NSCLC -22% | NCI-H522 lung -72% | 786-0 renal -71.3% | COLO 205 colon -50.1% | DU-145 prostate -3.72% | MALME-3M melanoma 6.62% | MDA-MB-231 breast -33.3% | RXF 393 renal -53.7% | SF-268 CNS 7.51% | SF-539 CNS -54.6% | UACC-257 melanoma -26.3% | M14 melanoma -37%

CCCCCCNC(=O)Oc1ccc(/C(=C(/C)c2ccccc2)c2ccc(OCCN(C)C)cc2)cc1
active: COLO 205 colon 6.56% | UACC-257 melanoma -55.9% | M14 melanoma -35.9%
inactive: NCI-H23 lung 65.3% | NCI-H226 lung 89.6% | NCI-H322M lung 77.1% | HOP-62 NSCLC 86.1% | NCI-H460 lung 18.3% | HOP-92 NSCLC 44.5% | NCI-H522 lung 68.8% | A549/ATCC NSCLC 73.4% | 786-0 renal 57.4% | DU-145 prostate 83.2% | MALME-3M melanoma 37.6% | MDA-MB-231 breast 52.2% | RXF 393 renal 46.5% | SF-268 CNS 69.1% | SF-295 CNS 90% | SF-539 CNS 46.9%

C=C(C)C(=O)O[C@H]1C[C@@]2(C)OC(=CC2=O)/C(CO)=C\[C@H]2OC(=O)C(=C)[C@H]12
active: NCI-H23 lung -35.2% | NCI-H226 lung -39.3% | HOP-92 NSCLC -61.4% | NCI-H522 lung -68.3% | 786-0 renal -66.5% | COLO 205 colon -72.9% | DU-145 prostate -25.2% | MALME-3M melanoma -68.8% | MDA-MB-231 breast -54% | RXF 393 renal -67.6% | SF-268 CNS -13.8% | SF-539 CNS -82.9% | UACC-257 melanoma -34% | M14 melanoma -34%
inactive: NCI-H322M lung 87.6% | HOP-62 NSCLC 58.9% | NCI-H460 lung 12.5% | A549/ATCC NSCLC 65.7% | SF-295 CNS 32.6%

C=CCn1c(SCC(=O)Nc2cccc(C(=O)/C=C/c3ccccc3Cl)c2)nc2ccccc2c1=O
inactive: NCI-H23 lung 94.7% | NCI-H226 lung 91.8% | NCI-H322M lung 92% | HOP-62 NSCLC 108% | NCI-H460 lung 93% | HOP-92 NSCLC 70.7% | NCI-H522 lung 84.8% | A549/ATCC NSCLC 86.2% | 786-0 renal 88% | COLO 205 colon 113% | DU-145 prostate 93.7% | MALME-3M melanoma 96.9% | MDA-MB-231 breast 93.8% | RXF 393 renal 94.3% | SF-268 CNS 88.4% | SF-295 CNS 93.8% | SF-539 CNS 86.6% | UACC-257 melanoma 107% | M14 melanoma 87.5%

CS(=O)(=O)c1nccc(-c2c(-c3ccc(F)c(OCCc4ccccc4)c3)nc3sccn23)n1
inactive: NCI-H23 lung 100% | NCI-H226 lung 89.2% | HOP-62 NSCLC 103% | NCI-H460 lung 28.8% | HOP-92 NSCLC 50.1% | A549/ATCC NSCLC 99% | 786-0 renal 98.2% | COLO 205 colon 112% | MALME-3M melanoma 119% | MDA-MB-231 breast 89.4% | RXF 393 renal 99.1% | SF-268 CNS 98.7% | SF-295 CNS 97.2% | SF-539 CNS 93% | M14 melanoma 83.2%
active: NCI-H322M lung -26.9% | NCI-H522 lung -12.5% | DU-145 prostate -87.9% | UACC-257 melanoma -16.4%

O=C1c2c(c3c4ccc(Br)cc4oc3c3[nH]c4ccccc4c23)C(=O)N1CCO
inactive: NCI-H23 lung 46.3% | NCI-H226 lung 33.3% | NCI-H322M lung 68.1% | HOP-62 NSCLC 12.2% | HOP-92 NSCLC 62.3% | NCI-H522 lung 43.8% | A549/ATCC NSCLC 48.7% | 786-0 renal 30.9% | COLO 205 colon 52.4% | DU-145 prostate 35% | MALME-3M melanoma 65.4% | MDA-MB-231 breast 65.1% | RXF 393 renal 57.1% | SF-268 CNS 49.2% | SF-295 CNS 20.8% | SF-539 CNS 17.1% | M14 melanoma 29.8%
active: NCI-H460 lung 3.9%

Cc1ccc(/C=C/c2nn3c(-c4ccco4)nnc3s2)cc1
inactive: NCI-H23 lung 104% | NCI-H226 lung 100% | NCI-H322M lung 94% | HOP-62 NSCLC 114% | NCI-H460 lung 99.9% | HOP-92 NSCLC 107% | NCI-H522 lung 94.4% | A549/ATCC NSCLC 97.8% | 786-0 renal 88.4% | COLO 205 colon 102% | DU-145 prostate 99.7% | MALME-3M melanoma 106% | MDA-MB-231 breast 110% | RXF 393 renal 95.5% | SF-268 CNS 104% | SF-295 CNS 95.7% | SF-539 CNS 94.7% | UACC-257 melanoma 112% | M14 melanoma 94.8%

CS(=O)(=O)c1ccc2c(c1)c1c(n2Cc2ccc(Cl)cc2)CCCC1
inactive: NCI-H23 lung 73.5% | NCI-H226 lung 80.1% | NCI-H322M lung 87.7% | HOP-62 NSCLC 75.8% | NCI-H460 lung 71.6% | HOP-92 NSCLC 65.7% | NCI-H522 lung 13.7% | 786-0 renal 83.5% | COLO 205 colon 83.3% | DU-145 prostate 86.7% | K-562 leukemia 32.6% | MALME-3M melanoma 74.4% | MDA-MB-231 breast 66.1% | RXF 393 renal 73.4% | SF-268 CNS 86.6% | SF-295 CNS 67% | SF-539 CNS 81.1% | UACC-257 melanoma 92.1% | M14 melanoma 75.6%

COc1ccc([C@H]2[C@H](O)C(=O)N2c2cc(OC)c(OC)c(OC)c2)cc1Cl
inactive: NCI-H23 lung 29.9% | NCI-H226 lung 21.6% | NCI-H322M lung 49.1% | HOP-62 NSCLC 23.1% | 786-0 renal 22.1% | DU-145 prostate 18.3% | MALME-3M melanoma 65.9% | MDA-MB-231 breast 26.9% | RXF 393 renal 24.3% | SF-268 CNS 44.7% | UACC-257 melanoma 40.8%
active: NCI-H460 lung 1.57% | HOP-92 NSCLC -6.45% | NCI-H522 lung -39.7% | COLO 205 colon -79.3% | SF-295 CNS 5.44% | SF-539 CNS -9.87%

CCOC(=O)c1nn(-c2ccccc2)c(=O)c2c(N)c(C#N)c(-c3cccs3)cc12
inactive: NCI-H23 lung 69.4% | NCI-H226 lung 60% | NCI-H322M lung 91.4% | HOP-62 NSCLC 80.4% | NCI-H460 lung 92.9% | HOP-92 NSCLC 61.3% | NCI-H522 lung 83.8% | 786-0 renal 41.4% | COLO 205 colon 102% | DU-145 prostate 88.3% | K-562 leukemia 87.5% | MALME-3M melanoma 88.4% | MDA-MB-231 breast 76.5% | RXF 393 renal 59.9% | SF-268 CNS 85.5% | SF-295 CNS 64.4% | SF-539 CNS 57.2% | UACC-257 melanoma 93.5% | M14 melanoma 94.4%

COc1ccc(-c2no[n+]([O-])c2Nc2ccccc2Br)cc1
inactive: NCI-H23 lung 91.8% | NCI-H322M lung 96.8% | HOP-62 NSCLC 84.5% | NCI-H460 lung 101% | HOP-92 NSCLC 73% | NCI-H522 lung 81.4% | A549/ATCC NSCLC 102% | 786-0 renal 106% | COLO 205 colon 107% | DU-145 prostate 106% | MALME-3M melanoma 88% | MDA-MB-231 breast 81.5% | RXF 393 renal 102% | SF-268 CNS 92.4% | SF-295 CNS 106% | SF-539 CNS 93.9% | M14 melanoma 89.3%
active: NCI-H226 lung -13%

O=[N+]([O-])c1ccc(-c2nnc(SCc3ccc(O)c4ncccc34)n2-c2ccccc2)cc1
inactive: NCI-H23 lung 13.7% | NCI-H226 lung 87.3% | NCI-H322M lung 41.7% | HOP-62 NSCLC 23.2% | 786-0 renal 30.8% | COLO 205 colon 110% | DU-145 prostate 29% | K-562 leukemia 21.2% | MALME-3M melanoma 19.6% | MDA-MB-231 breast 24.8% | RXF 393 renal 16.3% | SF-268 CNS 23.6% | SF-539 CNS 11.7% | UACC-257 melanoma 42.5% | M14 melanoma 24.2%
active: NCI-H460 lung 5.75% | HOP-92 NSCLC -24.4% | NCI-H522 lung 9.93% | SF-295 CNS 5.71%

NC(N)=NS(=O)(=O)c1ccc(N=NC2C(=O)NN(c3ccccc3)C2=O)cc1 (configuration not stated)
inactive: NCI-H23 lung 93.5% | NCI-H226 lung 85.6% | NCI-H322M lung 101% | HOP-62 NSCLC 110% | NCI-H460 lung 101% | HOP-92 NSCLC 68.9% | NCI-H522 lung 104% | 786-0 renal 100% | COLO 205 colon 113% | DU-145 prostate 104% | K-562 leukemia 107% | MALME-3M melanoma 101% | MDA-MB-231 breast 94.9% | RXF 393 renal 106% | SF-268 CNS 102% | SF-295 CNS 104% | SF-539 CNS 94.8% | UACC-257 melanoma 120% | M14 melanoma 99.5%

COc1ccc(N)cc1C(=O)Nc1cccc(-c2cc(=O)c3c(OC)c(OC)c(OC)cc3o2)c1
active: HOP-92 NSCLC 8.78%
inactive: NCI-H23 lung 63.7% | NCI-H226 lung 61.7% | NCI-H322M lung 72.5% | HOP-62 NSCLC 69.6% | NCI-H460 lung 61.5% | NCI-H522 lung 60.5% | 786-0 renal 53.8% | COLO 205 colon 84.7% | DU-145 prostate 59.1% | K-562 leukemia 46.6% | MALME-3M melanoma 89.4% | MDA-MB-231 breast 60.2% | RXF 393 renal 50.4% | SF-268 CNS 68.3% | SF-295 CNS 63.8% | SF-539 CNS 64.4% | UACC-257 melanoma 98.9%

Nc1nc(-c2cccc([N+](=O)[O-])c2)c(N=Nc2cccc(Cl)c2)s1
active: HOP-92 NSCLC -13.7% | RXF 393 renal -11.4%
inactive: NCI-H23 lung 45.5% | NCI-H226 lung 58.5% | NCI-H322M lung 75.1% | HOP-62 NSCLC 46.3% | NCI-H460 lung 49.5% | NCI-H522 lung 26% | 786-0 renal 47.3% | COLO 205 colon 48.1% | DU-145 prostate 63.6% | K-562 leukemia 30.1% | MALME-3M melanoma 93.1% | MDA-MB-231 breast 47.3% | SF-268 CNS 41.4% | SF-295 CNS 53% | SF-539 CNS 55.2% | UACC-257 melanoma 77.6% | M14 melanoma 37%

COCCOc1ccc(-c2csc(NC(C)=O)n2)cc1NS(=O)(=O)c1cccc2c(N(C)C)cccc12
inactive: NCI-H23 lung 104% | NCI-H226 lung 84.9% | NCI-H322M lung 92.6% | HOP-62 NSCLC 102% | NCI-H460 lung 100% | HOP-92 NSCLC 58.6% | NCI-H522 lung 85.2% | 786-0 renal 95.8% | COLO 205 colon 94.5% | DU-145 prostate 98.3% | MALME-3M melanoma 83.9% | MDA-MB-231 breast 80.2% | RXF 393 renal 91.7% | SF-268 CNS 96.2% | SF-295 CNS 95.9% | SF-539 CNS 90.9% | M14 melanoma 94%
